Compound activity (PubChem BioAssay)
Compounds with a hit are over-represented: about 28% of the library has one in this group of screens.
CYP2C9 activ: increases human cytochrome P450 2C9 activity. P11712. recombinant CYP2C9, luciferin-H conversion, luminescence; active compounds read high; factor 1 = untreated enzyme, 0 = blocked. activation factor at 5 µM. 96,000 compounds, 1.4% hits. AID 1024;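 active means activation factor of 2 or more for CYP2C9 at a 5 µM dose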;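 further: 0 = sulfaphenazole-blocked wells and 1 = vehicle-only wells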
CYP2C9 inhib: inhibitors of human CYP2C9. CYP2C9 Supersomes, luciferin-H conversion, luminescence. inhibition, % at 5 µM. 96,000 compounds, 20% hits. AID 777;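 active means blocking of liver enzyme CYP2C9 beyond about 50% at 5 µM, limit read from the data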
PLK1 inh: PLK1 (human) kinase inhibition; recombinant PLK1 kinase, TR-FRET peptide phosphorylation; 97,000 compounds, 0.53% hits; P53350; AID 619; inhibition, % at 10 µM;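 active means inhibition of 50% or more in the single-concentration screen; inactive means inhibition below 50%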;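 further: 0% = DMSO max control and 100% = H-89 dihydrochloride min control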
CYP2C19 inh: inhibitors of human CYP2C19; P33261; CYP2C19 Supersomes, luciferin-H EGE luminescence, 30 min; inhibition, % at 5 µM; 96,000 compounds, 21% hits;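 active means CYP2C19 inhibition above a set limit at 5 µM in the primary screen, cut at about 50% in these data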;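 further: plate controls were negative control wells for no effect and 2.5 mM tranylcypromine positive control for full effect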
Target sequence (P33261 whole entry, looked up): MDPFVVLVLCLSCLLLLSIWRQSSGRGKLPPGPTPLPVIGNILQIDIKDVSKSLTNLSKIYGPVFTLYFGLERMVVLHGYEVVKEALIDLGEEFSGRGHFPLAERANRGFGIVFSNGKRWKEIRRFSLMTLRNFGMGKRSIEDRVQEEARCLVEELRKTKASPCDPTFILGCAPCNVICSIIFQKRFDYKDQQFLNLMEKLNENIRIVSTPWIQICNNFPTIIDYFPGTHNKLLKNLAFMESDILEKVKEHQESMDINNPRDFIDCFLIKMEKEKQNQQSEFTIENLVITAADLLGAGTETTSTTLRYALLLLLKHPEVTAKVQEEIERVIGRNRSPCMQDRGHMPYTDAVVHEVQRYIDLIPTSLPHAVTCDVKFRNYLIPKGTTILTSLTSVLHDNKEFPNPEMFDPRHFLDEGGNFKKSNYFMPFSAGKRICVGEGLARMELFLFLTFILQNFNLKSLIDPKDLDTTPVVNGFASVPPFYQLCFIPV
Plk1 PBD FP: inhibitors of human Plk1 polo box domain binding | Plk1 PBD phosphopeptide binding, fluorescence polarization | 97,000 compounds, 0.13% hits | inhibition, %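 (tested at about 20 µM)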 | P53350; in the data active means inhibition above about 34%, passing the limit was not always enough
CYP2C19 act: activators of human cytochrome P450 2C19; AID 1025; P33261; activation factor at 5 µM; recombinant CYP2C19, luciferin-H EGE luminescence; active compounds read high; 0 = fully inhibited enzyme, 1 = untreated enzyme; 96,000 tested, under 10 active;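 active means activation factor of at least 2 at 5 µM in the primary screen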;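 further: 0 = wells with 2.5 mM tranylcypromine and 1 = vehicle-only wells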
The depositor's hits bear a star; . = no result shown.

SMILES | CYP2C9 activ | CYP2C9 inhib | PLK1 inh | CYP2C19 inh | Plk1 PBD FP | CYP2C19 act
O=C(c1cc2ccccc2oc1=O)N1CCN(c2ncccn2)CC1 | 1 | 4 | -5 | 87* | -6 | 0.1
CC(C)OC(=O)CSc1nc(N)c(C#N)c(-c2cccs2)c1C#N | 1 | 3 | -11 | 23 | 6 | 0.8
COc1ccc(-c2noc(C3CCCN(S(=O)(=O)c4cccc(Cl)c4C)C3)n2)cc1OC (stereo not drawn) | 0.2 | 85* | 1 | 91* | -6 | 0.1
C=CCOc1c(Cl)cc(C2NC(=O)NC(C)=C2C(=O)OC)cc1Cl (stereo not drawn) | 0.6 | 37 | 4 | 57* | -22 | 0.4
Cc1ccc2c(c1)N(CCCC(=O)NCCC1=CCCCC1)C(=O)CO2 | 0.4 | 58* | -10 | 59* | 9 | 0.4
COc1ccc(-c2noc(CSc3ccccc3)n2)cc1OC | 0.8 | 21 | 6 | 31 | 0 | 0.7
C=CCN(C(=O)CNC(=O)c1ccco1)C(C(=O)NC1CCCCC1)c1ccc(OC)cc1OC (stereo not drawn) | 0.5 | 46 | -10 | 46 | 12 | 0.5
CCn1cc(C(=O)NCc2ccccn2)c(=O)c2cc(S(=O)(=O)N3CCCCC3)ccc21 | 0.5 | 48 | 3 | 10 | -8 | 0.9
COc1cc(-c2nnc3sc(-c4ccco4)nn23)cc(OC)c1OC | 0.4 | 65* | . | 36 | . | 0.6
CCOC(=O)CC1C(=O)NC2CCCCC2N1C(=O)Nc1ccc(Cl)cc1 (stereo not drawn) | 0.7 | 31 | -9 | 31 | -9 | 0.7
c1nc(N2CCOCC2)c2sc3nc(N4CCOCC4)c4c(c3c2n1)CCCC4 | . | . | -8 | . | -13 | .
CCOC(=O)N1CCN(C2OC(=O)c3ccccc32)CC1 (stereo not drawn) | 1 | 0 | -12 | -2 | -18 | 1
COc1ccccc1N(CC(=O)NCC1CCCO1)C(=O)CNS(=O)(=O)c1ccc(C)cc1 (stereo not drawn) | 1 | 4 | -8 | -1 | 13 | 1
Cc1ccc(Cl)cc1Nc1nc(-c2sc(NC(=O)c3cccc(Cl)c3)nc2C)cs1 | 0.5 | 55* | -15 | 22 | -20 | 0.8
COc1ccc(S(=O)(=O)N2CC3C4C=CC(C4)C3C2)cc1 (stereo not drawn) | 0.8 | 22 | -3 | 58* | 20 | 0.4
COc1ccc(OC)c(-c2csc3nnc(SCC(=O)Nc4ccc(NC(C)=O)cc4)n23)c1 | 0.5 | 53* | -1 | 24 | -10 | 0.8
CCC(Oc1ccccc1)C(=O)Nc1ccc(S(=O)(=O)N2CCOCC2)cc1 (stereo not drawn) | . | . | -7 | . | 10 | .
O=S(=O)(Cc1ccccc1Cl)N1CCN(Cc2ccc3c(c2)OCO3)CC1 | 1.1 | -8 | -3 | 94* | -26 | 0.1
CCOc1ccccc1C1C(C(=O)Nc2ccccc2OC)=C(C)Nc2nnnn21 (stereo not drawn) | 0.5 | 52* | . | 88* | . | 0.1
CCOC(=O)C1=NN(c2ccc(C)cc2)C2(S1)SC(C(C)=O)=C(C)N2c1ccccc1 (stereo not drawn) | 0.5 | 54* | -7 | 39 | 1 | 0.6
CCN(CC)CCOCCOc1cc(C)c(Cl)c(C)c1 | 1 | -5 | -2 | 3 | -1 | 1
COc1ccc(Cl)cc1NC(=O)CSc1nnc(COc2ccccc2)n1C | 1.8 | -76 | -2 | 55* | -13 | 0.5
CC(C)CC(c1nnnn1Cc1ccco1)N1CCN(C2CCCC2)CC1 (stereo not drawn) | 1 | -3 | -8 | 4 | -29 | 1
CCOC(=O)CNC(=O)CSc1nnc(-c2cccc(C)c2)n1-c1ccc(OC)cc1 | 0.7 | 31 | -8 | 69* | -4 | 0.3
Cc1cccc(NC(=O)Cn2cccc2)c1 | 0.8 | 22 | -3 | 24 | -18 | 0.8
SMILES | CYP2C9 activ | CYP2C9 inhib | PLK1 inh | CYP2C19 inh | Plk1 PBD FP | CYP2C19 act
CCn1cc(C(=O)NCc2ccco2)c(=O)c2cc(S(=O)(=O)N3CCCCCC3)ccc21 | 0.1 | 86* | -7 | 49 | 20 | 0.5
COc1ccc(S(=O)(=O)N2CCCC(C(=O)NCc3ccccn3)C2)cc1Cl (stereo not drawn) | 1.6 | -59 | -3 | 36 | 3 | 0.6
Cc1cnn(CCC(=O)NNC(=S)Nc2ccccc2)c1 | 0.9 | 7 | 0 | 3 | -19 | 1
O=C(CSc1nc2ccccc2o1)NCc1n[nH]c(=O)c2ccccc12 | 1.5 | -50 | -8 | -13 | 16 | 1.1
O=c1[nH][nH]c(-c2ccccc2)c1C=Nc1ccccc1Cl | 0.7 | 31 | -7 | 88* | -15 | 0.1
COCCNC(=O)CS(=O)(=O)Cc1nc(-c2ccc(C)cc2)oc1C | 0.7 | 25 | 67* | 20 | 16 | 0.8
O=S(=O)(NC(=NC1CCCC1)C(F)(F)F)c1ccccc1 | 1.4 | -41 | -11 | 66* | -1 | 0.3
CCOC(=O)C(C)n1ncn2cccc2c1=O (stereo not drawn) | 1.1 | -7 | -9 | -9 | 20 | 1.1
CC(=O)Nc1ccc(NC(=O)CCCCCN2C(=O)c3ccccc3C2=O)cc1 | 0.1 | 92* | 0 | 40 | -6 | 0.6
CCOC(=O)C1=NN(c2cccc(C)c2)C2(S1)SC(C(C)=O)=C(C)N2c1ccccc1 (stereo not drawn) | 0.2 | 80* | -3 | 47 | -17 | 0.5
O=C(COC(=O)c1ccccn1)Nc1cc(Cl)ccc1Cl | 1 | -5 | . | 20 | . | 0.8
Cc1cc(C)c(S(=O)(=O)c2ccccc2C(=O)O)c(C)c1 | 0.9 | 9 | 0 | 0 | 4 | 1
CC(NC(=O)Cn1cnc([N+](=O)[O-])n1)c1ccccc1 (stereo not drawn) | 0.8 | 17 | -7 | 2 | 20 | 1
O=C(OC(C(=O)NCC1CCCO1)c1ccc(F)cc1)c1ccco1 (stereo not drawn) | 1 | 0 | -8 | 6 | -23 | 0.9
O=[N+]([O-])c1ccccc1N/N=C\c1ccccc1Cl | 0.7 | 33 | 0 | 64* | 20 | 0.4
O=S(=O)(c1ccccc1)C1(S(=O)(=O)c2ccccc2)CCCC1 | 0.4 | 58* | . | 98* | . | 0
Cc1ccc(C2CC(c3ccco3)n3ncnc3N2)cc1 (stereo not drawn) | 0.7 | 34 | -2 | 91* | -4 | 0.1
CCC1CCCCN1Cc1ccc(OC)c(C)c1C (stereo not drawn) | 0.9 | 6 | 0 | 18 | -14 | 0.8
CCN(CC)C(=O)CSc1nc2sc(C)c(C)c2c(=O)[nH]1 | 0.8 | 21 | 17 | 6 | 7 | 0.9
CCN1c2ccccc2NC2N=C(OC)C(c3ccccc3)C21 (stereo not drawn) | 1 | -1 | -3 | 20 | 10 | 0.8
Cn1c(=O)cc(SCC(=O)NCc2cccnc2)c2ccccc21 | . | . | -7 | . | 4 | .
CC1CCc2sc3nc(NCc4ccco4)n4ncnc4c3c2C1 (stereo not drawn) | 0.7 | 34 | -9 | 12 | -23 | 0.9
CCCn1c2ccccc2c2nnc(SCC(=O)OC)nc21 | 0.8 | 18 | 1 | 43 | 0 | 0.6
Cc1ccc2c(CSc3nnc(C4CC4)n3N)cc(=O)oc2c1 | 0.9 | 10 | . | 78* | . | 0.2
NC(=O)c1cccnc1Oc1cccc(Cl)c1 | 0.9 | 6 | -6 | 9 | 9 | 0.9
Cc1csc2nc(=O)c3ccccc3n12 | 1 | 2 | -13 | 2 | 11 | 1
CCOC(=O)C(C(=O)Nc1nc2ccccc2s1)C1CCCCC1 (stereo not drawn) | 0.1 | 92* | -16 | 38 | -29 | 0.6
